Results filed as inconclusive are left out. Calls of active or inactive are those of the source. Unless noted, calls follow the shape of the dose curve; as a rule, active = well fitted curve in the direction sought with a large enough effect in the repeat runs; inconclusive = weak or mixed curves; inactive = no such curve, though single readings can be large; an effect the other way counts as inactive or inconclusive.
Experiments:
[1] = qHTS assay to identify small molecule antagonists of the thyroid receptor (TR) signaling pathway - cell viability counter screen (AID 743064); also: nearly all actives have a fitted effect of over 50% in size
Method in brief: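 Same-well viability check: GH3.TRE-Luc cells stimulated with 1 nM T3 alongside test compound for 23.5 h, followed by CellTiter-Fluor fluorescence.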

[2] = qHTS assay to identify small molecule antagonists of the thyroid receptor (TR) signaling pathway (AID 743065); also: nearly all actives have a fitted effect of over 55% in size
Method in brief: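 GH3.TRE-Luc rat pituitary cells (two TREs driving luciferase) were dosed with compound, then stimulated with 1 nM T3 (final) for 23.5 h at 37 C. ONE-Glo luminescence was the read-out, with CellTiter-Fluor fluorescence as the cytotoxicity counter-screen.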

[3] = system: thyroid hormone receptor (rat, GH3 cells); assay: qHTS assay to identify small molecule agonists of the thyroid receptor (TR) signaling pathway (AID 743066; calls by dose curve)
[4] = target: Estrogen receptor (Homo sapiens) (UniProt P03372); assay: qHTS assay to identify small molecule antagonists of the estrogen receptor alpha (ER-alpha) signaling pathway (AID 743069; active = well fitted curve in the direction sought with a large enough effect in the signal ratio in the repeat runs, not every such curve was filed as active; the % refers to the signal ratio)
Sequence of Estrogen receptor (Homo sapiens) (P03372 whole entry, looked up): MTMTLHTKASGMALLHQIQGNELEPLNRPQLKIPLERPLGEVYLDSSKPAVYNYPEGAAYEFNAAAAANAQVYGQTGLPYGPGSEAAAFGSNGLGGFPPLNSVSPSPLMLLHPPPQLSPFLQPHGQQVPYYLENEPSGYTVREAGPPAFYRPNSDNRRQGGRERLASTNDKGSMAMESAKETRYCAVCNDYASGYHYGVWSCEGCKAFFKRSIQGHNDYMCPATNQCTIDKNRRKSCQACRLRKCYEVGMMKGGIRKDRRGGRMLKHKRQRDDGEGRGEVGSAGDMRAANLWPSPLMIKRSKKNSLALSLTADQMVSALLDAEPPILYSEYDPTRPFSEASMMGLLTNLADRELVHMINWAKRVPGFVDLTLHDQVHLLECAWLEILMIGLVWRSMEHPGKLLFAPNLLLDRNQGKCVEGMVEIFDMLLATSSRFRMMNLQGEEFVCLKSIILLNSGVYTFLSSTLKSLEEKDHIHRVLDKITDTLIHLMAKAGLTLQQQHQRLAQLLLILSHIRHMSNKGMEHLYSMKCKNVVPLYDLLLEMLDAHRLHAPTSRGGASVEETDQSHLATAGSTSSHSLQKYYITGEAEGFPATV
Method in brief: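 In this cell-based reporter format, GripTite HEK293 cells harbouring ER-alpha-UAS-bla were grown overnight with 2% charcoal-stripped FBS, dosed with DMSO-dissolved compounds, then challenged with 17beta-estradiol. After 18 hr at 37C, beta-lactamase activity was detected by FRET fluorescence.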

[5] = qHTS assay to identify small molecule antagonists of the estrogen receptor alpha (ER-alpha) signaling pathway - cell viability counter screen (AID 743074; calls by dose curve; also: nearly all actives have a fitted effect of over 45% in size)
[6] = target: Estrogen receptor (Homo sapiens) (UniProt P03372); assay: qHTS assay to identify small molecule agonists of the estrogen receptor alpha (ER-alpha) signaling pathway (AID 743075; calls by dose curve)
[7] = target: Estrogen receptor (Homo sapiens) (UniProt P03372); assay: qHTS assay to identify small molecule agonists of the estrogen receptor alpha (ER-alpha) signaling pathway using the BG1 cell line (AID 743079); conditions: BG1Luc4E2 cells, ERE-luciferase agonist, 22 h; activation: at 70.3 µM (top of the series); also: nearly all actives have a fitted effect of over 20% in size
[8] = qHTS assay to identify small molecule antagonists of the estrogen receptor alpha (ER-alpha) signaling pathway using the BG1 cell line (AID 743080; calls by dose curve;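 also: BG1 cells stimulated with 17beta-estradiol alongside compound; nearly all actives have a fitted effect of over 25% in size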)
Method in brief: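 Quantitative HTS on the Tox21 10K library: BG1 cells with endogenous ER-alpha and ERE-luciferase reporter, 17beta-estradiol stimulation, 21.5 h compound exposure, luminescence endpoint with parallel fluorescence cytotoxicity counter-read.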

[9] = qHTS assay to identify small molecule antagonists of the estrogen receptor alpha (ER-alpha) signaling pathway using the BG1 cell line - cell viability counter screen (AID 743081);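 also: compound given together with 17beta-estradiol as the ER stimulus; nearly all actives have a fitted effect of over 45% in size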
[10] = target: Aromatase (Homo sapiens) (UniProt P11511); assay: qHTS assay to identify aromatase inhibitors (AID 743083); also: nearly all actives have a fitted effect of over 55% in size
Sequence of Aromatase (Homo sapiens) (P11511 whole entry, looked up): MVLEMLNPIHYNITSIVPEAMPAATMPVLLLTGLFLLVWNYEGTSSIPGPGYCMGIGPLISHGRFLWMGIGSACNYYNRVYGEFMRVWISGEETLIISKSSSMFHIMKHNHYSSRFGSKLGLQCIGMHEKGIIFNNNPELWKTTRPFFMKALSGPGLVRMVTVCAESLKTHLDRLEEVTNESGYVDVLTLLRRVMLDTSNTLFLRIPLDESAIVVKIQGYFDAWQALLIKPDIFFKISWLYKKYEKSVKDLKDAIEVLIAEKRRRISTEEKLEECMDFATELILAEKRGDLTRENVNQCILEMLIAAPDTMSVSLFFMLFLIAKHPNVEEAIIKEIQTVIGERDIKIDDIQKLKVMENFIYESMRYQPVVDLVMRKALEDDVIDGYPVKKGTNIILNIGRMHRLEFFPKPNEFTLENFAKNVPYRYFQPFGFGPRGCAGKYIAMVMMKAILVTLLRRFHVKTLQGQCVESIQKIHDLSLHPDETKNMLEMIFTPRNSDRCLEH

[11] = qHTS assay to identify aromatase inhibitors - cell viability counter screen (AID 743084);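 also: cells stimulated with testosterone during compound exposure; nearly all actives have a fitted effect of over 55% in size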
[12] = target: Aryl hydrocarbon receptor (Homo sapiens) (UniProt P35869); assay: qHTS assay to identify small molecule that activate the aryl hydrocarbon receptor (AhR) signaling pathway (AID 743085);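 also: HG2L7.5c1 human HepG2 liver cells with stably integrated DRE-driven firefly reporter; nearly all actives have a fitted effect of over 15% in size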
Sequence of Aryl hydrocarbon receptor (Homo sapiens) (P35869 whole entry, looked up): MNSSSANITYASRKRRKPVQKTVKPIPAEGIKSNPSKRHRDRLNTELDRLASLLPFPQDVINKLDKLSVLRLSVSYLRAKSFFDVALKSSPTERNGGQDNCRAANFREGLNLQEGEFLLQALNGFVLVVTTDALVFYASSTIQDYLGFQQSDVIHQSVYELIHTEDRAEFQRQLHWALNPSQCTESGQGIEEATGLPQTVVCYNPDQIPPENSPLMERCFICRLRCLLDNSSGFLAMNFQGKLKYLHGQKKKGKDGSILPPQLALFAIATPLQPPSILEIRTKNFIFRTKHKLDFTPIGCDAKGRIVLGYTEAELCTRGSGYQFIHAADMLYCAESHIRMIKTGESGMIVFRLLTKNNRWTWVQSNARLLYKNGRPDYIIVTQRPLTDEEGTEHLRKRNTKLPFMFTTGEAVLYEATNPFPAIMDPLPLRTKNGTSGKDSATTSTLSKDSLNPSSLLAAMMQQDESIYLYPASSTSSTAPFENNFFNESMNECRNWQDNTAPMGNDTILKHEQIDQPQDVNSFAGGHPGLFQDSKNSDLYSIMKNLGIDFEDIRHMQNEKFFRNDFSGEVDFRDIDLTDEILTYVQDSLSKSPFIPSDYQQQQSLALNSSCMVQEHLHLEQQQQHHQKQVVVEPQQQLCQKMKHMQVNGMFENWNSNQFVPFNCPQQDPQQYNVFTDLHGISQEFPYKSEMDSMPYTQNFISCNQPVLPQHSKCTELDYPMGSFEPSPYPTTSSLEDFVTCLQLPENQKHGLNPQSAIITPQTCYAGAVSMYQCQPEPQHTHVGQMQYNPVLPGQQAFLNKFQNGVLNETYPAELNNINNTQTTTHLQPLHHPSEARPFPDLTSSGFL
Method in brief: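 Reporter assay in engineered HepG2 line HG2L7.5c1, whose plasmid carries twenty dioxin responsive elements upstream of firefly luciferase. Treatment lasted 24 h at 37C; ONE-Glo luminescence gauged induction.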

[13] = qHTS assay to identify small molecule that activate the aryl hydrocarbon receptor (AhR) signaling pathway - cell viability counter screen (AID 743086);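 also: HepG2 liver cells carrying the AhR DRE luciferase reporter; nearly all actives have a fitted effect of over 45% in size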
Method in brief: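 HepG2-AhR-luc (HG2L7.5c1) cells, 4000/well, treated 24 h at 37 C with compound; viability measured as CellTiter-Fluor fluorescence after 30 min in the same wells as the luciferase read.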

[14] = target: Peroxisome proliferator-activated receptor gamma (Homo sapiens) (UniProt P37231); assay: qHTS assay to identify small molecule agonists of the peroxisome proliferator-activated receptor gamma (PPARg) signaling pathway (AID 743094; active = well fitted activation curve with a large enough effect in the signal ratio in the repeat runs, not every such curve was filed as active; the % refers to the signal ratio)
Sequence of Peroxisome proliferator-activated receptor gamma (Homo sapiens) (P37231 whole entry, looked up): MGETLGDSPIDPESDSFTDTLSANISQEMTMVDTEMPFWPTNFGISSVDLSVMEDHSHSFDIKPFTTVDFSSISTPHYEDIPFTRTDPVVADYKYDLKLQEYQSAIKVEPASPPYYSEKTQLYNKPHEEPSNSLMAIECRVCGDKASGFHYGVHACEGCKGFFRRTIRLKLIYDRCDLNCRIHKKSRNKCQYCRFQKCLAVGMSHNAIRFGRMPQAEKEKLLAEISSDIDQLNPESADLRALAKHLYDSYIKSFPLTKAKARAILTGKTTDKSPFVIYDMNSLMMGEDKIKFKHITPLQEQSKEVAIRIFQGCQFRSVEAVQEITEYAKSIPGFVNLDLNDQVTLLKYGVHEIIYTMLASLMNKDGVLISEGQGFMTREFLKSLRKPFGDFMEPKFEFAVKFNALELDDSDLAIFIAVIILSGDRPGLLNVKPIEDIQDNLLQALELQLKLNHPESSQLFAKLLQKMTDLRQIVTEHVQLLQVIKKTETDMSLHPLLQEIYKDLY
Method in brief: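 Fluorescence-based beta-lactamase readout in HEK293H PPARg UAS-bla cells after 17 h compound exposure (37C) and 1 h B/G FRET substrate incubation at room temperature.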

[15] = qHTS assay to identify small molecule antagonists of the peroxisome proliferator-activated receptor gamma (PPARg) signaling pathway - cell viability counter screen (AID 743194); also: nearly all actives have a fitted effect of over 55% in size
Method in brief: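 Cytotoxicity counter screen in PPARg-bla HEK293H cells, same wells as reporter assay. Compounds plus 50 nM rosiglitazone (final) for 17 h at 37 C, then viability read by CellTiter-Glo luminescence.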

[16] = qHTS assay for small molecule activators of the heat shock response signaling pathway - cell viability counter screen (AID 743209); also: nearly all actives have a fitted effect of over 50% in size
Method in brief: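 To flag cytotoxic compounds, HSE-bla HeLa cells plated at 1500 cells/well were dosed for 5 h at 37 C, followed by the reporter FRET read and then CellTiter-Glo, with luminescence recorded 30 min after reagent addition.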

[17] = qHTS assay for small molecule activators of the heat shock response signaling pathway (AID 743210; active = well fitted activation curve with a large enough effect in the signal ratio in the repeat runs, with a control signal flat, not every such curve was filed as active; the % refers to the signal ratio;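 also: HeLa cells with beta-lactamase reporter driven by heat shock elements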)
Method in brief: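 Following overnight attachment, HSE-bla HeLa cells received test compounds for 5 h at 37 C; beta-lactamase activity was then detected via FRET substrate fluorescence.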

[18] = qHTS assay for small molecule agonists of the antioxidant response element (ARE) signaling pathway - cell viability counter screen (AID 743203; calls by dose curve; also: nearly all actives have a fitted effect of over 55% in size)
Method in brief: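 Parallel cytotoxicity read-out for the ARE-bla screen: HepG2 reporter cells, 16 hrs with compounds, then CellTiter-Glo luminescence.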

[19] = target: Peroxisome proliferator-activated receptor gamma (Homo sapiens) (UniProt P37231); assay: qHTS assay to identify small molecule antagonists of the peroxisome proliferator-activated receptor gamma (PPARg) signaling pathway (AID 743191; calls by dose curve; also: nearly all actives have a fitted effect of over 30% in size)
Method in brief: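 GeneBLAzer PPARg UAS-bla HEK293H cells, 5 h post-plating, exposed to compounds 17 h at 37C. LiveBLAzer B/G FRET substrate added for 1 h at room temperature; beta-lactamase reporter read by fluorescence intensity.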

[20] = qHTS assay for small molecule agonists of the antioxidant response element (ARE) signaling pathway (AID 743202; active = well fitted activation curve with a large enough effect in the signal ratio in the repeat runs, not every such curve was filed as active; the % refers to the signal ratio)
Method in brief: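 HepG2 ARE-bla cells; 16 h treatment at 37 C; FRET-based beta-lactamase fluorescence read after 2 h substrate incubation at room temperature.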

Measured: Potency

C=C(C)CCCC(C)CCO (centres undefined)
not listed: [18] | [19] | [20]
inactive: all other assays above

O=c1[nH]c2ccc(Cl)cc2o1
not listed: [14] | [19] | [20]
inactive: all other assays above

CCC(=O)C1CC(C(C)C)CC=C1C (centres undefined)
inactive: all assays above

COc1cc(C(=O)NCCCCCC(=O)O)cc(OC)c1OC
not listed: [15]
inactive: all other assays above

CCn1cc(C(=O)O)c(=O)c2cc(F)c(N3CCNCC3)cc21
not listed: [17]
inactive: all other assays above

O=C(/C=C/c1ccc(O)c(O)c1)O[C@@H]1C[C@@](OC(=O)/C=C/c2ccc(O)c(O)c2)(C(=O)O)C[C@@H](O)[C@@H]1O
not listed: [18] | [20]
inactive: all other assays above

C=CC(C)(CCC=C(C)C)OC(=O)CC(C)C (centres undefined)
not listed: [20]
inactive: all other assays above

CC(O)c1ccccc1 (centres undefined)
inactive: all assays above

C=C1c2cccc(O)c2C(O)=C2C(=O)[C@]3(O)C(O)=C(C(N)=O)C(=O)[C@@H](N(C)C)[C@@H]3[C@@H](O)[C@H]12
not listed: [17] | [19]
inactive: all other assays above

Cc1ccco1
not listed: [17] | [20]
inactive: all other assays above

O=C(O)CCC(=O)C(=O)O
not listed: [19]
inactive: all other assays above

CO[C@]1(NC(=O)CSC(F)F)C(=O)N2C(C(=O)O)=C(CSc3nnnn3CCO)CO[C@H]21
inactive: all assays above

Nc1cccc2c1CN(C1CCC(=O)NC1=O)C2=O (centres undefined)
not listed: [17]
inactive: all other assays above

O=c1[nH]ncc2ccccc12
not listed: [17]
inactive: all other assays above

CN1C(=O)OC(C)(C)C1=O
not listed: [15] | [17] | [19]
inactive: all other assays above
